Results: PubChem BioAssay
The source made the active and inactive calls.

Assays:
Albumin (Bos taurus) = Albumin (Bos taurus) (UniProt P02769); experiment: bovine serum albumin binders on microarray, profiling panel, artefact control for SMM control protein annotation, biochemical, small-molecule microarray, Alexa647 label, 635/667 nm fluorescence (AID 1118); conditions: BSA-A647 binding, fluorescence 635 nm, higher = more signal;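 further: score merges 667 nm emission intensity and signal-to-noise per printed compound spot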
Chain of Albumin (Bos taurus) (P02769 whole entry, looked up): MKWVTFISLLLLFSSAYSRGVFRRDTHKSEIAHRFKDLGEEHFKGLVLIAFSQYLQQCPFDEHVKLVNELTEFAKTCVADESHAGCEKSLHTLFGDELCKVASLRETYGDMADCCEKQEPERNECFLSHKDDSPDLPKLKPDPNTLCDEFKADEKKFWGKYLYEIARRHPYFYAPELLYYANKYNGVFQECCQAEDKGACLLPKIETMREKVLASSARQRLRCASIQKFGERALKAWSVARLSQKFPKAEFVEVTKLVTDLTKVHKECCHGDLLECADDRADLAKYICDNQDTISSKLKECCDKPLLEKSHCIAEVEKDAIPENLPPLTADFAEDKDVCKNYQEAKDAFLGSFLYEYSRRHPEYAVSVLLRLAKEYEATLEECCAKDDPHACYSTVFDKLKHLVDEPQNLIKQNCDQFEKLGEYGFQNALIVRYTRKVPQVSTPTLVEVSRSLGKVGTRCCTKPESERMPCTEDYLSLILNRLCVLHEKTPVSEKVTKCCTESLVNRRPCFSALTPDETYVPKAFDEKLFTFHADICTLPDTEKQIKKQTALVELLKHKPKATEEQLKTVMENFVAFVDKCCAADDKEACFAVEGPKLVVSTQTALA

[1] = small-molecule microarray binders of probe aXIP, primary screen, biochemical, NeuroSMM set, 635/667 nm fluorescence (AID 1119); conditions: higher = more signal, called active from +8 up or from −8 down;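 further: probe is the protein aXip251-270 applied at 1 µg/mL to compound-printed slides; binding of probe to printed compounds measured as 667 nm fluorescence plus signal to noise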
[2] = small-molecule binders of probe aNOTCH3, primary screen, biochemical, small-molecule microarray, 635/667 nm fluorescence (AID 1120); conditions: higher = more signal;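 further: probe is a biotin-tagged antibody raised against NOTCH3 rather than NOTCH3 protein; score merges spot fluorescence near 667 nm with spot signal to noise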
[3] = small-molecule binders of probe aNOTCH2, primary screen, biochemical, small-molecule microarray, 635/667 nm fluorescence (AID 1121); conditions: higher = more signal;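 further: score merges feature fluorescence read at 667 nm with its signal to noise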
[4] = target: Carbonic anhydrase 2 (Homo sapiens) (UniProt P00918); experiment: CAII small-molecule binders, profiling panel, biochemical, small-molecule microarray, Alexa647-labelled CAII (AID 1122); conditions: CAII-A647 binding fluorescence, higher = more signal
[5] = COS7 lysate on small-molecule microarray, probe aHis, 635 nm (AID 1123); conditions: COS7 cell lysate, fluorescence, higher = more signal;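 further: z-score combines 667nm fluorescence intensity with signal-to-noise per printed compound spot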
[6] = compound binding in COS7 lysate, probe aLAP1, primary screen, cell lysate, small-molecule microarray (AID 1124); conditions: probe aLAP1, fluorescence, higher = more signal;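 further: lysate comes from COS7 cells expressing LAP1 and is applied at 0.3 µg/mL; score merges spot fluorescence near 667 nm with signal-to-noise over triplicate slides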
Sam68 (KHDRBS1) = experiment: Sam68 small-molecule binders, primary screen, biochemical, small-molecule microarray, 635 nm fluorescence (AID 1125); conditions: small-molecule microarray binding, higher = more signal;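 further: score merges 667 nm channel intensity with signal to noise over triplicate slides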
[7] = tested on: Chordin-like protein 2 (CHRDL2); experiment: CHRDL2 small-molecule binders, primary screen, biochemical, small-molecule microarray, 635 nm fluorescence (AID 1126); conditions: small-molecule microarray binding, fluorescence 635 nm; higher = more signal;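 further: printed compound slides probed with Chrdl2 protein at 4 µg/mL for 1 h at 4 C; score merges 667 nm emission intensity with signal to noise over three replicate slides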
[8] = target: Concanavalin-A (Canavalia ensiformis) (UniProt P02866); experiment: ConA small-molecule binders, primary screen, artefact control for SMM control protein annotation, biochemical, small-molecule microarray, Alexa647 label, 635 nm (AID 1127); conditions: ConA-A647 binding fluorescence, higher = more signal;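 further: z combines 667 nm emission intensity with signal-to-noise across three replicate slides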
Chain of Concanavalin-A (Canavalia ensiformis) (P02866 whole entry, looked up): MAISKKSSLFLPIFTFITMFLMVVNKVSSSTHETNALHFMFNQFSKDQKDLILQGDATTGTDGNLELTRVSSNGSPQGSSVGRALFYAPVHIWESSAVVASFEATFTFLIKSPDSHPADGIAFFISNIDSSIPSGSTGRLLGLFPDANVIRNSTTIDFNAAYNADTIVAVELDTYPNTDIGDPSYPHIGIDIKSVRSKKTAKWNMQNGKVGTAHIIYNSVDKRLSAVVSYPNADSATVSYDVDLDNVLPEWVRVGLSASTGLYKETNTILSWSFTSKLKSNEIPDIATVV

[9] = anti-His antibody binders, primary screen, artefact control for SMM control protein annotation, biochemical, small-molecule microarray, 635 nm fluorescence (AID 1128); conditions: anti-His Alexa647 antibody binding, higher = more signal;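 further: score merges feature fluorescence with signal-to-noise for each printed compound spot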
[10] = tested on: Human papillomavirus type 1a E7 protein (residues 1-88); experiment: HPV1a E7 small-molecule binders, primary screen, biochemical, small-molecule microarray, residues 1-88, 635 nm (AID 1129); conditions: small-molecule microarray binding, fluorescence 635 nm; higher = more signal
[11] = target: Focal adhesion kinase 1 (Homo sapiens) (UniProt Q05397); experiment: small-molecule microarray binders of FAK, primary screen, biochemical, 635/667 nm fluorescence, BSA, DTT (AID 1130); conditions: PTK2 binding, 635 nm fluorescence, higher = more signal;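 further: composite of spot emission at 667 nm and signal to noise over triplicate slides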
Chain of Focal adhesion kinase 1 (Homo sapiens) (Q05397 whole entry, looked up): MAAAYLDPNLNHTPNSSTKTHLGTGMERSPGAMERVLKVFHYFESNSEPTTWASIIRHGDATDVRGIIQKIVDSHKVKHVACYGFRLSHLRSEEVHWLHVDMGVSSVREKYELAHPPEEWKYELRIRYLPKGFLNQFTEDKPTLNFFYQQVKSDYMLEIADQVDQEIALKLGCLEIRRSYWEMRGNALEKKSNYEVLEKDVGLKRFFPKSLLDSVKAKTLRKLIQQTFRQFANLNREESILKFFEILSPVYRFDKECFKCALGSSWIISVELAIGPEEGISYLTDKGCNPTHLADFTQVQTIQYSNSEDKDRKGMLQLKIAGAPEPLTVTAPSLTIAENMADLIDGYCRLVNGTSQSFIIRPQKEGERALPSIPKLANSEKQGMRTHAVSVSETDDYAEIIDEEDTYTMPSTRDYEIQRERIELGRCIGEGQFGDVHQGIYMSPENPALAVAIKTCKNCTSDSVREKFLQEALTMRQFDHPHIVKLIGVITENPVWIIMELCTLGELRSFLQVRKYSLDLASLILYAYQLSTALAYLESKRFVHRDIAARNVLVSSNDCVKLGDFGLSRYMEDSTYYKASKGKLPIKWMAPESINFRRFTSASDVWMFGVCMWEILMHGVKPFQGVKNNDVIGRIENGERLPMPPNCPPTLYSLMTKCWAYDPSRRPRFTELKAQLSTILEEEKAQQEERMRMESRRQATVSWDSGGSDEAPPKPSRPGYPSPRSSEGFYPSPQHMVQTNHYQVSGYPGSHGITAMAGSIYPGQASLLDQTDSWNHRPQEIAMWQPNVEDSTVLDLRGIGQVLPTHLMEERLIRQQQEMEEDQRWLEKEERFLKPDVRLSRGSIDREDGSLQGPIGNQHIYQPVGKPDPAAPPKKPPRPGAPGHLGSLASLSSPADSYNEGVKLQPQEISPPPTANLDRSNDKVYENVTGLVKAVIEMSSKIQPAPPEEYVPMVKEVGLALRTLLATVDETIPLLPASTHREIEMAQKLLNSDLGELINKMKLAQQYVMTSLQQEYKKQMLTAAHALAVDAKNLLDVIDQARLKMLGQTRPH

[12] = tested on: Fibrinogen (Alexa647-labelled); experiment: fibrinogen binders on compound microarrays, profiling panel, artefact control for SMM control-protein annotation, biochemical, small-molecule microarray, 635/667 nm fluorescence (AID 1131); conditions: fibrinogen-A647 binding fluorescence, higher = more signal;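 further: z-score merges 667 nm fluorescence with per-spot signal-to-noise over triplicate slides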
[13] = target: Follistatin (Homo sapiens) (UniProt P19883); experiment: follistatin binders on small-molecule microarrays, primary screen, biochemical, small-molecule microarray, 635/667 nm fluorescence (AID 1132); conditions: FST binding, 635 nm fluorescence, higher = more signal
Chain of Follistatin (Homo sapiens) (P19883 whole entry, looked up): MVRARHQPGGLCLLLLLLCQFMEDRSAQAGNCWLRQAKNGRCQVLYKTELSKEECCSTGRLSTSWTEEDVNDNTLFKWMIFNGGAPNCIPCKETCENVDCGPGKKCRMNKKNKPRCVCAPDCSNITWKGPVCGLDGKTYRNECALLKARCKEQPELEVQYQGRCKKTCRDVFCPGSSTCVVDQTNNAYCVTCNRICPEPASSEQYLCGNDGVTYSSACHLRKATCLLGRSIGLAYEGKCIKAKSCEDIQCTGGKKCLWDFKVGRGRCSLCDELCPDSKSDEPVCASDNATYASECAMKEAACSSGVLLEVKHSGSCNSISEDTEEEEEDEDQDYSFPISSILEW

[14] = target: Fibroblast growth factor 2 (Homo sapiens) (UniProt P09038); experiment: FGF2 binders on small-molecule microarrays, primary screen, biochemical, small-molecule microarray, 635/667 nm fluorescence (AID 1133); conditions: small-molecule microarray binding, FGF2, fluorescence 635/667; higher = more signal
Chain of Fibroblast growth factor 2 (Homo sapiens) (P09038 whole entry, looked up): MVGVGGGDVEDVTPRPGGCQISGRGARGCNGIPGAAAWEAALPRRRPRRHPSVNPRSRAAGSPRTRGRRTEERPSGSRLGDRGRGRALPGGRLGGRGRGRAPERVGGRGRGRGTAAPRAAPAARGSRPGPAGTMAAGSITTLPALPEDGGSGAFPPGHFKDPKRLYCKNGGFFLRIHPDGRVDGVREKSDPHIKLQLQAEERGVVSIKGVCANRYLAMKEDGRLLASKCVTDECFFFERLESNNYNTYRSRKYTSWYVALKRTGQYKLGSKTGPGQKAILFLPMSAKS

[15] = mitochondrial membrane potential change in A549 cells, profiling panel, cell-based, JC-1 fluorescence, basal, 24 h, 100 nL (AID 1138); conditions: higher = more signal;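 further: A549 lung adenocarcinoma cells under basal conditions with no added stimulus; test concentration not given here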
Lefty1 = Lefty1 binders on small-molecule microarrays, primary screen, biochemical, small-molecule microarray, 635/667 nm fluorescence (AID 1139); conditions: small-molecule microarray binding, fluorescence 635/667; higher = more signal
[16] = tested on: wheat germ agglutinin (Triticum aestivum), Alexa647-labelled; experiment: wheat germ agglutinin binders on compound microarrays, profiling panel, artefact control for SMM control-protein annotation, biochemical, small-molecule microarray, 635/667 nm fluorescence (AID 1140); conditions: WGA-A647 binding, 635 nm fluorescence, higher = more signal;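 further: score merges 667 nm feature emission with signal to noise over triplicate slides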
[17] = target: Luciferin 4-monooxygenase (Photinus pyralis) (UniProt P08659); experiment: firefly luciferase enzyme inhibitors, primary screen, biochemical, luminescence, purified enzyme, 2006 set (AID 1141); conditions: SteadyGlo luminescence, 30 min, higher = more signal, called active from +8 up or from −8 down;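 further: cell-free assay with purified firefly luciferase at 100 ng per well in PBS; test concentration not given here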
Chain of Luciferin 4-monooxygenase (Photinus pyralis) (P08659 whole entry, looked up): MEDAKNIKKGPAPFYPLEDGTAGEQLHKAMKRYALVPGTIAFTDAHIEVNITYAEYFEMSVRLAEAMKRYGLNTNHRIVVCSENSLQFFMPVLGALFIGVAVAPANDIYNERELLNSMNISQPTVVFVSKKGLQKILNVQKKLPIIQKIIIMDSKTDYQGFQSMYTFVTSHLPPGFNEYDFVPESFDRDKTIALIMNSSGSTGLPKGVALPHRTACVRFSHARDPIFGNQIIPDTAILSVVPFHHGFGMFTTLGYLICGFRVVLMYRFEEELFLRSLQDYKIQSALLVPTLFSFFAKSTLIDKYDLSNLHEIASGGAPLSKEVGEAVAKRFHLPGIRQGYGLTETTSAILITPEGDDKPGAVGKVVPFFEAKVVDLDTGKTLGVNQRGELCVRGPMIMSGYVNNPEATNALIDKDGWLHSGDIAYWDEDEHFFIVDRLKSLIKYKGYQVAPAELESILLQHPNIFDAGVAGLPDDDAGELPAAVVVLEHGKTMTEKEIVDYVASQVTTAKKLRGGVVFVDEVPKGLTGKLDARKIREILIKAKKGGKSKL

SMILES	composite z-score (Albumin (Bos taurus))	composite Z-score [1]	composite z-score [2]	composite z-score [3]	composite z-score [4]	composite z-score [5]	composite z-score [6]	composite z-score (Sam68 (KHDRBS1))	composite z-score [7]	composite z-score [8]	composite z-score [9]	composite z-score [10]	composite z-score [11]	composite z-score [12]	composite z-score [13]	composite z-score [14]	z-score [15]	composite z-score (Lefty1)	composite z-score [16]	z-score [17]
NCCCCCCNC(=O)[C@H]1C[C@H]2C(=O)NCC(=O)N2[C@H]1c1cccc(OCCO)c1	-0.512	0.727 (inactive)	-0.0311	-0.153	0.536	1.07	0.295	1.29	1.37	1.1	0.869	0.858	0.215	0.794	1.24	1.55	1.85	1.04	1.08	-1.7 (inactive)
COCC(=C=CC[C@H](O)c1ccc(OCCO)cc1)C[C@H](O)c1cc(Cl)cc(Cl)c1O	-0.679	-0.566 (inactive)	0.114	-0.122	0.718	-1.65	0.359	1.17	0.923	0.661	0.773	0.907	-0.427	0.799	1.38	1.4	0.268	1.47	0.0552	-0.846 (inactive)
C=C[C@H](COC(C)=O)N(Cc1ccc(OC(C)=O)c(OC)c1)S(=O)(=O)c1ccc(Br)cc1	0.777	0.365 (inactive)	0.223	0.272	0.512	0.987	0.509	0.988	0.771	1.04	1.29	1.12	-0.174	0.59	1.37	1.75	1.15	1.02	0.492	0.271 (inactive)
C=C[C@@H](COC(C)=O)N(Cc1ccccc1[N+](=O)[O-])S(=O)(=O)c1ccc(Br)cc1	0.138	1.55 (inactive)	0.122	0.181	0.659	-0.0383	0.343	0.92	1.32	0.602	2.18	1.11	0.547	0.619	1.42	1.51	0.505	0.929	0.567	0.335 (inactive)
N[C@@H](Cc1ccccc1)Cn1cc(-c2ccccc2)nn1	0.656	-0.254 (inactive)	0.0879	-0.053	-0.062	0.281	0.954	0.406	0.53	-0.109	-0.0727	0.184	-0.0983	0.274	0.219	-0.311	0.805	-0.155	0.441	-1.32 (inactive)
C[C@]1(C(=O)NCc2ccccc2)c2ccccc2C(=O)N(Cc2cc(F)cc(C(F)(F)F)c2)[C@H]1c1ccc(CO)cc1	-0.35	-0.146 (inactive)	-0.177	-0.0971	0.699	0.157	0.325	-0.763	-0.786	-0.871	0.84	-0.184	-0.349	-0.582	-1.13	-0.278	0.916	-1.14	-0.566	0.585 (inactive)
NC(=O)NCC#Cc1ccc2c(c1)[C@]1(C(=O)N2)[C@H](C(=O)NC[C@H](O)c2ccccc2)[C@H]2C(=O)O[C@H](c3ccccc3)[C@H](c3ccccc3)N2[C@@H]1c1ccc(O)cc1	0.496	0.58 (inactive)	0.51	0.159	0.501	2.15	0.743	0.998	0.395	1.13	0.489	1.17	0.58	0.673	1.17	1.21	-2.34	0.595	1.09	-0.0138 (inactive)
CCOC(=O)C1=CCC(c2ccc(C#N)cc2)N(S(=O)(=O)c2ccc(C)cc2)C1 (stereo not given)	0.886	0.356 (inactive)	0.1	0.188	0.695	1.63	1.18	1.3	-0.1	1.14	1.64	1.2	0.047	0.824	0.552	0.168	-0.142	-0.303	1.19	0.115 (inactive)
C=CCOC(=O)[C@H]1[C@@H]2C(=O)O[C@@H](c3ccccc3)[C@@H](c3ccccc3)N2[C@@H](c2ccc(OCCOC(=O)[C@@H]3C[C@@H]4C(=O)NCC(=O)N4[C@@H]3c3ccc(O)cc3)cc2)[C@]12C(=O)Nc1ccccc12	0.212	1.07 (inactive)	0.0006	-0.168	0.475	2.45	0.537	1.29	1.32	1.11	1.56	1.19	0.564	0.478	1.35	1.72	-1.43	1.18	-0.233	-2.56 (inactive)
COC(=O)[C@@]1(Cc2ccc(OC)cc2)[C@H]2c3cc(C(=O)N4CCCC4)n(Cc4ccccn4)c3C[C@H]2CN1C(=O)c1ccccc1	0.939	-0.832 (inactive)	0.277	0.246	0.82	1.55	0.285	1.31	-0.761	0.906	2.3	1.26	0.464	0.8	0.169	-0.332	1.37	-0.467	1.2	1.91 (inactive)
C[N+](C)(C)CCCCCCNC(=O)[C@H]1C[C@H]2C(=O)N3CCC[C@H]3C(=O)N2[C@H]1c1ccc(O)cc1	-0.608	0.287 (inactive)	0.0039	-0.107	0.5	1.73	-0.379	0.485	0.472	0.709	-0.167	0.0132	-0.166	-0.876	1.14	0.693	-1.39	1.12	-0.411	0.908 (inactive)
